Measured values taken from PubChem BioAssay AID1159580 (chemical genetic matrix, 2015).
Out of some 5,500 compounds screened, about 2,000 (36%) were called active. Another 18% or so got no clear call; they are omitted. The list shows a part of the results. Values without a mark were called inactive. Cut-off read from the data, not from the text of the source: active = normalized growth mostly below about 0.91 (no sharp cut-off); inconclusive = no clear call, values can overlap the other calls; inactive = mostly above about 0.92.

Assay: chemical genetic growth profiling, strain panel (AID 1159580);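 note: tested at 20 µM; growth read once vehicle control cultures reached saturation at 30 °C; 1 = growth at the plate median or of vehicle wells; lower values mean less growth of the strain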
Conditions: S. cerevisiae deletion strains, growth OD
[1] = locus YHR030C, strain SLT2, hits give low values
[2] = locus YHR079C, strain IRE1, hits give low values
[3] = locus YJL095W, strain BCK1, hits give low values
[4] = locus YJR066W, strain TOR1, hits give low values
[5] = locus YLR113W, strain HOG1, hits give low values
[6] = locus YNL183C, strain NPR1, hits give low values
[7] = locus YOR231W, strain MKK1, hits give low values
[8] = locus YPL256C, strain CLN2, hits give low values

O=C(NC(=O)c1c(F)cccc1F)Nc1cc(Cl)c(OC(F)(F)C(F)C(F)(F)F)cc1Cl (stereo unspecified)
normalized growth (locus YAL021C, strain ccr4, hits give low values): 0.983
normalized growth (locus YAL026C, strain drs2, hits give low values): 0.987
normalized growth (locus YAL030W, strain snc1, hits give low values): 0.998
normalized growth (locus YBL061C, strain skt5, hits give low values): 0.974
normalized growth (locus YBR009C, strain hhf1, hits give low values): 0.997
normalized growth (locus YBR023C, strain chs3, hits give low values): 0.981
normalized growth (locus YBR171W, strain sec66, hits give low values): 0.987
normalized growth (locus YBR231C, strain swc5, hits give low values): 0.977
normalized growth (locus YBR279W, strain paf1, hits give low values): 0.988
normalized growth (locus YCL011C, strain gbp2, hits give low values): 0.987
normalized growth (locus YCL016C, strain dcc1, hits give low values): 0.988
normalized growth (locus YCL061C, strain MRC1, hits give low values): 0.989
normalized growth (locus YCL069W, strain vba3, hits give low values): 0.99
normalized growth (locus YCR088W, strain abp1, hits give low values): 0.988
normalized growth (locus YDL005C, strain med2, hits give low values): 0.984
normalized growth (locus YDL040C, strain nat1, hits give low values): 0.98
normalized growth (locus YDR001C, strain nth1, hits give low values): 0.991
normalized growth (locus YDR069C, strain doa4, hits give low values): 0.989
normalized growth (locus YDR137W, strain rgp1, hits give low values): 0.988
normalized growth (locus YDR159W, strain sac3, hits give low values): 1
normalized growth (locus YDR195W, strain ref2): 1.01
normalized growth (locus YDR297W, strain sur2, hits give low values): 0.978
normalized growth (locus YDR334W, strain swr1, hits give low values): 0.981
normalized growth (locus YDR335W, strain msn5, hits give low values): 0.99
normalized growth (locus YDR392W, strain spt3, hits give low values): 0.98
normalized growth (locus YEL003W, strain gim4, hits give low values): 1.01
normalized growth (locus YEL037C, strain rad23, hits give low values): 0.991
normalized growth (locus YEL061C, strain CIN8 (second series), hits give low values): 0.995
normalized growth (locus YER015W, strain faa2, hits give low values): 0.983
normalized growth (locus YER016W, strain bim1, hits give low values): 0.996
normalized growth (locus YER111C, strain swi4, hits give low values): 0.982
normalized growth (locus YER155C, strain BEM2 (second series), hits give low values): 0.998
normalized growth (locus YFR010W, strain ubp6, hits give low values): 0.986
normalized growth (locus YGL167C, strain pmr1, hits give low values): 0.977
normalized growth (locus YGL173C, strain kem1, hits give low values): 0.999
normalized growth (locus YGL227W, strain vid30, hits give low values): 0.997
normalized growth (locus YGL240W, strain doc1, hits give low values): 0.99
normalized growth (locus YGL253W, strain hxk2, hits give low values): 0.987
normalized growth (locus YHR013C, strain ard1, hits give low values): 0.96
normalized growth (locus YHR027C, strain rpn1, hits give low values): 0.996
normalized growth [1]: 1.04
normalized growth [2]: 1.03
normalized growth (locus YHR142W, strain chs7, hits give low values): 0.997
normalized growth (locus YJL092W, strain hpr5, hits give low values): 0.993
normalized growth (locus YJL095W, strain BCK1 (second series), hits give low values): 0.986
normalized growth [3]: 1.04
normalized growth (locus YJL115W, strain asf1, hits give low values): 0.987
normalized growth (locus YJL129C, strain trk1, hits give low values): 0.988
normalized growth (locus YJL154C, strain vps35, hits give low values): 0.985
normalized growth (locus YJL164C, strain tpk1, hits give low values): 0.988
normalized growth (locus YJL166W, strain qcr8, hits give low values): 0.995
normalized growth (locus YJL187C, strain SWE1, hits give low values): 0.986
normalized growth [4]: 0.977
normalized growth (locus YKL160W, strain elf1, hits give low values): 0.983
normalized growth (locus YKR026C, strain gcn3, hits give low values): 0.989
normalized growth (locus YKR091W, strain srl3, hits give low values): 0.989
normalized growth (locus YLL001W, strain dnm1, hits give low values): 0.996
normalized growth (locus YLL026W, hits give low values): 0.995
normalized growth (locus YLL041C, strain sdh2, hits give low values): 0.994
normalized growth (locus YLR027C, strain aat2, hits give low values): 0.993
normalized growth [5]: 1.01
normalized growth (locus YLR221C, strain rsa3, hits give low values): 0.984
normalized growth (locus YLR258W, strain gsy2, hits give low values): 0.999
normalized growth (locus YLR262C, strain YPT6 (second series), hits give low values): 0.995
normalized growth (locus YLR320W, strain mms22, hits give low values): 0.981
normalized growth (locus YLR342W, strain FKS1, hits give low values): 0.985
normalized growth (locus YLR357W, strain rsc2, hits give low values): 0.994
normalized growth (locus YLR370C, strain arc18, hits give low values): 0.986
normalized growth (locus YLR384C, strain iki3, hits give low values): 0.976
normalized growth (locus YML120C, strain ndi1, hits give low values): 0.987
normalized growth (locus YMR058W, strain fet3, hits give low values): 0.994
normalized growth (locus YMR125W, strain sto1, hits give low values): 0.979
normalized growth (locus YMR129W, hits give low values): 0.997
normalized growth (locus YMR205C, strain PFK2, hits give low values): 0.982
normalized growth (locus YMR231W, strain pep5, hits give low values): 1
normalized growth (locus YNL071W, strain lat1, hits give low values): 0.992
normalized growth [6]: 0.973
normalized growth (locus YNL209W, strain ssb2, hits give low values): 0.978
normalized growth (locus YNL248C, strain rpa49, hits give low values): 0.991
normalized growth (locus YNL322C, strain KRE1 (second series), hits give low values): 0.993
normalized growth (locus YNR049C, strain mso1, hits give low values): 0.986
normalized growth (locus YOR001W, strain rrp6, hits give low values): 0.987
normalized growth (locus YOR070C, strain gyp1, hits give low values): 0.989
normalized growth (locus YOR080W, strain dia2, hits give low values): 0.991
normalized growth (locus YOR083W, strain WHI5, hits give low values): 0.988
normalized growth (locus YOR106W, strain vam3, hits give low values): 0.994
normalized growth [7]: 0.992
normalized growth (locus YOR265W, strain rbl2, hits give low values): 0.985
normalized growth (locus YOR270C, strain vph1, hits give low values): 0.987
normalized growth (locus YOR290C, strain snf2, hits give low values): 0.977
normalized growth (locus YPL051W, strain arl3, hits give low values): 0.997
normalized growth (locus YPL078C, strain atp4, hits give low values): 0.99
normalized growth (locus YPL106C, strain sse1, hits give low values): 0.976
normalized growth (locus YPL240C, strain hsp82, hits give low values): 0.984
normalized growth [8]: 1.03

O=C(Nc1cccc(C(F)(F)F)c1)Oc1ccc(F)cc1Cl
normalized growth (locus YAR019C, strain CDC15, hits give low values): 0.977
normalized growth (locus YBL105C, strain PKC1, hits give low values): 0.977
normalized growth (locus YBR135W, strain CKS1, hits give low values): 0.982
normalized growth (locus YBR136W, strain MEC1, hits give low values): 0.98
normalized growth (locus YBR160W, strain CDC28, hits give low values): 0.979
normalized growth (locus YDL017W, strain CDC7, hits give low values): 0.985
normalized growth (locus YDL028C, strain MPS1, hits give low values): 0.977
normalized growth (locus YDL101C, strain DUN1, hits give low values): 0.992
normalized growth (locus YDL108W, strain KIN28, hits give low values): 0.97
normalized growth (locus YDL132W, strain cdc53, hits give low values): 0.974
normalized growth (locus YDL214C, strain PRR2, hits give low values): 0.978
normalized growth (locus YDR052C, strain DBF4, hits give low values): 0.985
normalized growth (locus YDR054C, strain cdc34, hits give low values): 0.975
normalized growth (locus YDR226W, strain ADK1, hits give low values): 0.975
normalized growth (locus YDR477W, strain SNF1, hits give low values): 0.993
normalized growth (locus YER123W, strain YCK3, hits give low values): 0.965
normalized growth (locus YER133W, strain GLC7, hits give low values): 0.983
normalized growth (locus YFL009W, strain cdc4, hits give low values): 0.974
normalized growth (locus YFL029C, strain CAK1, hits give low values): 0.977
normalized growth (locus YFR003C, strain YPI1, hits give low values): 0.982
normalized growth (locus YFR019W, strain FAB1, hits give low values): 0.987
normalized growth (locus YFR028C, strain CDC14, hits give low values): 0.98
normalized growth (locus YGR040W, strain KSS1, hits give low values): 0.977
normalized growth (locus YGR052W, strain FMP48, hits give low values): 1
normalized growth (locus YGR092W, strain DBF2, hits give low values): 0.951
normalized growth [1]: 0.822 (active)
normalized growth [2]: 0.87
normalized growth (locus YHR082C, strain KSP1, hits give low values): 1.1
normalized growth (locus YHR205W, strain SCH9, hits give low values): 0.951
normalized growth (locus YIL147C, strain SLN1, hits give low values): 0.975
normalized growth [3]: 0.955
normalized growth (locus YJL128C, strain PBS2, hits give low values): 0.947
normalized growth (locus YJL157C, strain FAR1, hits give low values): 0.98
normalized growth (locus YJR016C, strain ILV3, hits give low values): 0.984
normalized growth (locus YJR066W, strain TOR1 (second series), hits give low values): 0.938
normalized growth [4]: 1.04
normalized growth (locus YKL048C, strain ELM1, hits give low values): 1
normalized growth (locus YKL067W, strain YNK1, hits give low values): 1.01
normalized growth (locus YKL101W, strain HSL1, hits give low values): 0.983
normalized growth (locus YKL193C, strain SDS22, hits give low values): 0.983
normalized growth (locus YKL203C, strain TOR2, hits give low values): 1.02
normalized growth [5]: 0.762 (active)
normalized growth (locus YLR133W, strain CKI1, hits give low values): 0.976
normalized growth (locus YLR403W, strain SFP1, hits give low values): 0.964
normalized growth (locus YML070W, strain DAK1, hits give low values): 0.979
normalized growth (locus YMR001C, strain CDC5, hits give low values): 0.984
normalized growth (locus YMR205C, strain PFK2 (second series), hits give low values): 1
normalized growth (locus YMR277W, strain FCP1, hits give low values): 0.977
normalized growth (locus YNL006W, strain LST8, hits give low values): 0.976
normalized growth (locus YNL020C, strain ARK1, hits give low values): 0.967
normalized growth (locus YNL161W, strain CBK1, hits give low values): 0.983
normalized growth [6]: 0.998
normalized growth (locus YNL207W, strain RIO2, hits give low values): 0.972
normalized growth (locus YNL222W, strain SSU72, hits give low values): 0.973
normalized growth (locus YNL307C, strain MCK1 (second series), hits give low values): 0.982
normalized growth (locus YOL078W, strain AVO1, hits give low values): 0.983
normalized growth (locus YOL136C, strain PFK27, hits give low values): 0.969
normalized growth (locus YOR061W, strain CKA2, hits give low values): 0.983
normalized growth (locus YOR119C, strain RIO1, hits give low values): 1.05
normalized growth [7]: 0.912
normalized growth (locus YOR329C, strain SCD5, hits give low values): 0.979
normalized growth (locus YPL031C, strain PHO85, hits give low values): 0.97
normalized growth (locus YPL153C, strain RAD53, hits give low values): 0.974
normalized growth (locus YPL204W, strain HRR25, hits give low values): 0.992
normalized growth (locus YPL209C, strain IPL1, hits give low values): 0.979
normalized growth [8]: 0.778 (active)
normalized growth (locus YPR025C, strain CCL1, hits give low values): 0.979
normalized growth (locus YPR106W, strain ISR1, hits give low values): 0.99
normalized growth (locus YPR111W, strain DBF20, hits give low values): 0.964
normalized growth (strain NNK1, hits give low values): 0.989
normalized growth (strain TSCII, hits give low values): 0.972
